In the library only some 10% were active in any assay of this set; here they are far more common.
Six1-Eya2 blk – blocks human Six1 binding to Eya2; 360,000 compounds, 0.56% hits; activity change, % (no concentration beside the values); AlphaScreen GST-Six1/His-Eya2 binding, biochemical; active compounds read low; in the data active = activity change below about -65%; inconclusive = mostly about -30% to -63%
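AlphaScreen luminescence read after one hour at 37 °C in darkness. Pin-transferred compounds met GST-Six1 and His-Eya2 protein (5X stock 250 nM/500 nM) plus glutathione donor and Ni-chelate acceptor beads (5X, 50 ug/mL).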
BAZ2B block – inhibitors of human BAZ2B bromodomain. Q9UIF8. AlphaScreen BAZ2B-H3K14Ac peptide displacement. Potency, µM (doses to about 114 µM), most hits filed as inhibitors. 360,000 compounds, 4.4% hits; note: nearly all actives have a fitted effect of over 60% in size
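Inhibition is scored as reduced AlphaScreen emission. The BAZ2B/b-H3(5-23)K14Ac complex (50 nM each) in PBS pH 7.4, 0.01% Tween-20 meets compound (up to 110 uM) for 30 min at RT before bead addition.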
HP1b binding inh – HP1-beta chromodomain-methylated histone interaction inhibition | 390,000 compounds, 0.56% hits | AID 540317 | Potency, µM (series often up to 114 µM), hits mostly inhibitors | AlphaScreen HP1-beta / biotin-H3K9me3 peptide binding; note: nearly all actives have a fitted effect of over 70% in size
Target sequence (P83916 whole entry, looked up): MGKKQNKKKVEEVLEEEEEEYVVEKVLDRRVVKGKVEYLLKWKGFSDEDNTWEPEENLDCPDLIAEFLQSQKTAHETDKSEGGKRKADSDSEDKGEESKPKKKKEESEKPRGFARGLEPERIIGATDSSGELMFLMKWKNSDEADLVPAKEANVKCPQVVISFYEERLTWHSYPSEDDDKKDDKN
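HP1-beta protein (50 nM final) preincubated 30 min at room temperature with biotinylated H3(1-18)K9me3 peptide (50 nM) in PBS pH 7.4, 0.01% Tween-20, then compound added for 30 min. AlphaScreen streptavidin donor/nickel chelate acceptor beads (10 ug/mL final), 30 min dark, luminescence read.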
CtBP-E1A blk – inhibitors of CtBP/E1A interaction; AlphaScreen GST-E1A/His-CtBP binding, 1536-well; active compounds read low; activity change, % (no concentration beside the values); 340,000 compounds, 0.49% hits; in the data active = activity change below about -65%; inconclusive = mostly about -30% to -63%
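Protein mix (5X: 125 nM each GST-E1A, His-CtBP) was incubated with pinned compound 2 h at 37 deg C in dark, in 50 mM Tris pH 8.0 buffer with 300 mM NaCl. Glutathione donor and nickel acceptor beads followed; AlphaScreen signal read after 1 h.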
G9a block – blocks human histone lysine methyltransferase G9a; Potency, µM (titrated, usually from 102 µM), actives largely listed as inhibitors; AID 504332; Q96KQ7; 350,000 compounds, 8.8% hits; G9a H3K9 monomethylation, AlphaScreen, 2 h; note: nearly all actives have a fitted effect of over 75% in size
Target sequence (Q96KQ7 913-1193 limits assumed): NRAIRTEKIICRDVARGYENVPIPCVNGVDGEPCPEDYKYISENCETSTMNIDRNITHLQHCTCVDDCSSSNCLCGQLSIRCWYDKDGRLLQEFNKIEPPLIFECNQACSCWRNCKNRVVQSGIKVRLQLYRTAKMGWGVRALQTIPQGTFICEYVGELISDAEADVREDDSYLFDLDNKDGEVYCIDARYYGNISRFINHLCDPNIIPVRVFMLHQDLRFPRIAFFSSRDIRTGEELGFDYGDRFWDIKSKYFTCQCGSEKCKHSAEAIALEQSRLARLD
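Using a bead-based AlphaScreen, monomethylated H3K9 product from 2 h room-temperature reactions (G9a 20 nM, peptide 500 nM, SAM 20 uM) was detected with 0.5 ug/mL rabbit anti-H3K9me1 antibody.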
JMJD2A Tudor inh – blocks the human JMJD2A Tudor domain | O75164 | AlphaScreen JMJD2A-Tudor / H3K4me3 peptide binding | Potency, µM (top dose mostly 114 µM), most hits filed as inhibitors | 390,000 compounds, 4.4% hits | AID 504339; note: nearly all actives have a fitted effect of over 50% in size
Hits are given with their value; [ ] = another dose, or the depositor's remark. Unless noted, calls come from the whole dose curve; as a rule, active = well fitted inhibition curve with a large enough effect; inconclusive = small, poorly fitted or top-dose-only effect; inactive = no such curve, though single readings can be large or run the other way.

How did O=C(COC(=O)c1ccccc1Oc1ccccc1)NCc1ccco1 do in these assays?
Six1-Eya2 blk: inactive; BAZ2B block: 28.2µM; HP1b binding inh: inconclusive; CtBP-E1A blk: inactive; G9a block: 44.7µM; JMJD2A Tudor inh: 56.2µM

Results for CC(=O)Nc1ccc(N2C(=O)c3cccc4c(O)ccc(c34)C2=O)cc1 ?
Six1-Eya2 blk: inactive; BAZ2B block: 50µM; HP1b binding inh: inactive; G9a block: inconclusive; JMJD2A Tudor inh: inconclusive

Results for O=C(CSC1=Nc2ccccc2N=C(c2ccc(F)cc2)C1)Nc1ccc(Cl)cc1 ?
BAZ2B block: inactive; HP1b binding inh: inactive; G9a block: inactive; JMJD2A Tudor inh: inactive

What do the screens show for `COc1ccccc1N1CCN(C(=O)c2cnn(-c3ccc(C)c(C)c3)c2C2CCN(C(=O)OC(C)(C)C)CC2)CC1`?
BAZ2B block: inactive; HP1b binding inh: inactive; G9a block: inconclusive; JMJD2A Tudor inh: inactive

What do the screens show for `NC1=NC[C@H](c2ccccc2)N1CCc1cccc(F)c1`?
Six1-Eya2 blk: inactive; BAZ2B block: inactive; HP1b binding inh: inactive; G9a block: inactive[12.7 µM]; JMJD2A Tudor inh: inactive

Results for Cc1ccc(S(=O)(=O)NC(CC(=O)NCC2CCCO2)c2ccco2)cc1 (centres undefined) ?
Six1-Eya2 blk: inactive; BAZ2B block: inactive; HP1b binding inh: inactive; CtBP-E1A blk: inactive; G9a block: inactive; JMJD2A Tudor inh: 4.47µM

What do the screens show for `O=C(CCN1C(=O)/C(=C\c2ccccc2)SC1=S)Nc1ccc(C(=O)O)cc1`?
Six1-Eya2 blk: inactive; BAZ2B block: 56µM; HP1b binding inh: inactive; CtBP-E1A blk: inactive; G9a block: inconclusive; JMJD2A Tudor inh: inconclusive

Results for COc1ccc(-c2cn3nc(SCC(=O)Nc4cccc(C)c4C)ccc3n2)cc1 ?
BAZ2B block: inactive; HP1b binding inh: inactive; G9a block: inactive; JMJD2A Tudor inh: inactive

What do the screens show for `CC12C=CC(=O)C=C1[C@@H](F)CC1C2C(O)CC2(C)C1CC[C@]2(O)C(=O)CO` (some centres undefined)?
G9a block: inactive

How did FC(F)(F)c1cccc(N2CCN(Cc3cccnc3)CC2)c1 do in these assays?
Six1-Eya2 blk: inactive; BAZ2B block: inactive; HP1b binding inh: inconclusive; CtBP-E1A blk: inactive; G9a block: 14µM; JMJD2A Tudor inh: 1.3µM

How did O=[N+]([O-])c1ccc(NN=Cc2cccc3ccccc23)cc1 do in these assays?
Six1-Eya2 blk: inactive; HP1b binding inh: inactive; CtBP-E1A blk: inactive; JMJD2A Tudor inh: inactive

Results for Cn1nccc1/C=C(/C#N)S(=O)(=O)c1ccccc1 ?
Six1-Eya2 blk: inactive; BAZ2B block: inactive; HP1b binding inh: inactive; CtBP-E1A blk: inactive; G9a block: inactive; JMJD2A Tudor inh: 40µM

What do the screens show for `O=C1CCc2cc(S(=O)(=O)Nc3cccc(Br)c3)ccc2N1`?
JMJD2A Tudor inh: inactive

How did Cc1cc2[nH]c3c(c[n+](C)c4ccccc34)c2cc1C do in these assays?
Six1-Eya2 blk: inactive; BAZ2B block: inconclusive; HP1b binding inh: inactive; CtBP-E1A blk: inconclusive; G9a block: 18µM; JMJD2A Tudor inh: inactive

What do the screens show for `COc1ccc(CN2CCN(C(=O)CC(C)C)CC2)cc1Br`?
Six1-Eya2 blk: inactive; BAZ2B block: inconclusive; HP1b binding inh: inactive; CtBP-E1A blk: inactive; G9a block: 10µM; JMJD2A Tudor inh: 79µM

Results for COC(=O)/C(=N\Nc1ccc(Cl)cc1)Sc1nnc(-c2ccc(OC)cc2)n1C ?
Six1-Eya2 blk: inactive; BAZ2B block: inactive; HP1b binding inh: inactive; CtBP-E1A blk: inactive; G9a block: 3.2µM; JMJD2A Tudor inh: inconclusive

How did c1csc(CNc2ccc3c(c2)OCCO3)c1 do in these assays?
Six1-Eya2 blk: inactive; BAZ2B block: 50.1µM; HP1b binding inh: inactive; CtBP-E1A blk: inactive; G9a block: 3.55µM; JMJD2A Tudor inh: inconclusive

High-throughput results from PubChem.
